# Results from PubChem BioAssay AID504437 (Emory University Molecular Libraries Screening Center, 2011).
# In all, about 2,100 compounds went through this assay and about 940 (45%) were called active.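 How the source made its calls: active means mean of three repeat readings of reporter signal inhibition above a set limit (cut at about 70% in these data); inactive means the rest.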 The set was probably picked from earlier hits. Only a sample is shown.
# Experiment: CHOP promoter reporter blockers, replicate testing – cell-based, confirmation (AID 504437);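 further: 0% = tunicamycin plus vehicle and 100% = wells lacking tunicamycin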
# Details: CHO-CHOP promoter luciferase reporter, tunicamycin-induced, luminescence; at 10 µM; active compounds read high
row,Structure (SMILES),inhibition
1,O=C1C=C(c2ccc(Cl)cc2)C(=O)N1Nc1ccccc1,-116% (inactive)
2,C=C(C)C(=O)O[C@H]1C/C(C)=C\C(=O)/C=C(\C)[C@H](O)[C@@H]2OC(=O)C(=C)[C@@H]21,43.7% (inactive)
3,COc1ccc(COC(=O)c2n[nH]c3ccccc23)cc1F,15.5% (inactive)
4,NC(=O)COc1ccc(C23CC4CC(CC(C4)C2)C3)cc1,7.3% (inactive)
5,COc1ccc(/C=C/C(=O)Nc2c(C)nn(C)c2C)cc1COc1ccc(Br)cc1,20.4% (inactive)
6,O=C(Cn1cc(C(F)(F)F)ccc1=O)N/N=C/c1ccc(Cl)cc1Cl,27.2% (inactive)
7,CC1=C/C(=N\OS(=O)(=O)c2ccccc2)C=CC1=O,141% (active)
8,COc1cc(/C=N/NC(=O)Nc2ccccc2)ccc1OCCOc1ccccc1C,86.2% (active)
9,CC(C)=CCc1c(O)c(CC=C(C)C)c2occ(-c3ccc(O)cc3)c(=O)c2c1O,15.8% (inactive)
10,COc1ccc(-n2c(SCC(=O)Nc3sc4c(c3C#N)CCCC4)nnc2-c2ccc(O)cc2)cc1,37.1% (inactive)
11,COc1cc(C(=O)OC(C)C(=O)NCC2CCCCC2)cc(NC(=O)c2ccco2)c1OC (stereo not drawn),93% (active)
12,CCCCCCC(=O)N(O)C1CC(=O)N(c2ccccc2)C1=O (stereo not drawn),16.2% (inactive)
13,Cc1cc(-c2n[nH]c(=S)n2/N=C/C(Br)=C/c2ccccc2)n[nH]1,106% (active)
14,CSc1nc(-c2ccccc2)nc(C(Cl)Cl)n1,96.2% (active)
15,CCSc1nc(C)nc2c1oc1ccccc12,19.6% (inactive)
16,CCCCCCn1c(CN2CCCC(C)C2)nc2c1c(=O)n(C)c(=O)n2C (stereo not drawn),97.6% (active)
17,Clc1ccc(Nc2nc(-c3cccs3)cs2)nc1,124% (active)
18,COc1cccc(-c2nnc(NC(=O)c3ccc(S(=O)(=O)N(CC(C)C)CC(C)C)cc3)o2)c1,110% (active)
19,CCOC(=O)C(C)Sc1nc2ccccc2c(=O)n1CC1CCCCC1 (stereo not drawn),61.7% (inactive)
20,CCOC(=O)c1c(C)[nH]c2c1-c1ccccc1C(=O)C2=O,122% (active)
21,CS(=O)(=O)N(CC(=O)Nc1ccc(Cl)c(Cl)c1)C1CCCCC1,33.2% (inactive)
22,FC(F)(F)c1cc(-c2ccco2)nc(N2CCOCC2)n1,49.6% (inactive)
23,Cc1ccc(-n2nc(C)c(/C=N/NC(=O)c3cccs3)c2Cl)cc1,-50.9% (inactive)
24,O=C(Nc1ccccc1Cl)/C(Cl)=C(\Cl)S(=O)c1ccccc1 (stereo not drawn),122% (active)
25,O=C(Nc1ccccc1C(F)(F)F)c1cc(-c2ccc(O)cc2)on1,77.8% (active)
26,CCCCCn1c(SCCC(C)C)nc2c1c(=O)[nH]c(=O)n2C,97.6% (active)

row,Structure (SMILES),inhibition
1,Cc1c(-c2ccccc2)n[nH]c1C(=O)N=Nc1c(O)[nH]c2ccccc12,-12.3% (inactive)
2,Cc1ccc(NC(=S)NC(NC(=O)Cc2cccc3ccccc23)C(Cl)(Cl)Cl)cc1 (stereo not drawn),72.1% (active)
3,O=[N+]([O-])c1cc(S(=O)(=O)CCCN2CCOCC2)ccc1F,-45.2% (inactive)
4,O=C(/C=C/c1ccc(F)cc1)Nc1cccc(S(=O)(=O)Nc2cccc(C(F)(F)F)c2)c1,7.6% (inactive)
5,Cc1cc(C(=O)CCl)c(C)n1CC1COc2ccccc2O1 (stereo not drawn),-124% (inactive)
6,CN1C(=O)/C(=C/c2ccc(C(=O)NC3CCCC3)cc2)Oc2ccccc21,-73.2% (inactive)
7,Fc1ccccc1/C=C1\CCCC2=C1Nc1ncnn1C2c1ccccc1F (stereo not drawn),6.7% (inactive)
8,OCCCNc1nccc(-c2cc(Nc3cccc(Cl)c3)ncn2)n1,121% (active)
9,CC(C)(C)C1C/C(=C/c2ccco2)C(=O)/C(=C/c2ccco2)C1 (stereo not drawn),85.1% (active)
10,C=CCn1c(C)cc(C2=NNC(=NCC)SC2)c1C,136% (active)
11,O=C(NNc1ccccc1Cl)C(O)(c1cccc(C(F)(F)F)c1)c1cccc(C(F)(F)F)c1,54.8% (inactive)
12,O=C(CC(NC(=O)c1ccccc1)c1ccccc1)Nc1ccc(F)c(F)c1 (stereo not drawn),67.4% (inactive)
13,C=C(C)COc1ccc(-c2n[nH]c(C)c2-c2ccccc2OC)c(O)c1,112% (active)
14,OC(CNCC1CCCO1)Cn1c2ccc(Br)cc2c2cc(Br)ccc21 (stereo not drawn),81.5% (active)
15,CCOC(=O)c1cc2cc(-c3c(C(=O)OCC)oc4cc(O)cc(O)c4c3=O)ccc2o1,46.1% (inactive)
16,O=[N+]([O-])c1c(NCCO)cc(Sc2nc3ccccc3s2)c2nonc12,-6.6% (inactive)
17,O=C(CCl)Nc1ccc(Sc2ccc(NC(=O)CCl)cc2)cc1,113% (active)
18,FC(F)(F)c1cc(C(F)(F)F)c2ccc(N3CCN(c4ccccc4)CC3)nc2n1,61.6% (inactive)
19,O=[N+]([O-])c1cccc(-c2nnc3c4ccccc4c4ccccc4n23)c1,23.3% (inactive)
20,CCCCSc1nc2c(c(=O)n1CC)SC(C)C2 (stereo not drawn),58.6% (inactive)
21,CCN(CC)S(=O)(=O)c1ccc2nc(COC(=O)c3n[nH]c4ccccc34)[nH]c2c1,66% (inactive)
22,O=C(CCl)N(Cc1cccc([N+](=O)[O-])c1)c1cccc(Cl)c1,118% (active)
23,CCCCc1nc(NCCN)c(C#N)c2c1CSC(C)(C)C2,82.5% (active)
24,Cc1cccc(OCc2nnc(SCc3nc4cc(C(F)(F)F)ccc4c(=O)[nH]3)o2)c1,114% (active)
25,Cc1ccc(-n2ncc3c2ncn2nc(-c4ccco4)nc32)c(C)c1,-1.3% (inactive)
26,Cc1cccc(NC(=O)Nc2cccc(Oc3c(F)c(F)c(F)c(F)c3F)c2)c1,69.3% (inactive)

row,Structure (SMILES),inhibition
1,CSc1nc2sc3c(c2c(=O)[nH]1)CCc1ccccc1-3,12.2% (inactive)
2,NC(=O)CC(NC(=O)Cc1cccc2ccccc12)c1ccc(NCc2cc(F)ccc2F)c([N+](=O)[O-])c1 (stereo not drawn),87.6% (active)
3,CC(C)(C)c1ccc(Oc2ccc(N)cc2)cc1,117% (active)
4,COc1ccc(NC(=O)/C(C#N)=C\c2cc(OC)c(OCc3ccc(C(=O)O)cc3)cc2Br)cc1,17.8% (inactive)
5,N#CC(C(=O)c1ccc(S(=O)(=O)N2CCCCCC2)cc1)c1nc2ccccc2[nH]1 (stereo not drawn),-6.4% (inactive)
6,Cc1nc(SCC(=O)Nc2cc(C)on2)c2c3c(sc2n1)CCCC3,80.7% (active)
7,Cc1c(C(=O)Nc2cccc(Cl)c2)cn2c(nc3ccccc32)c1C#N,33.5% (inactive)
8,Oc1cccc(C2c3[nH]c4ccccc4c3CCN2Cc2cnn(-c3ccccc3)c2)c1 (stereo not drawn),-4.4% (inactive)
9,Cc1nnc(SCC(=O)N/N=C/c2cn(-c3ccccc3)nc2-c2ccc(F)cc2)n1-c1ccccc1,-50.1% (inactive)
10,Clc1cccc(CN2COc3c(cc(Cl)c4cccnc34)C2)c1,-62% (inactive)
11,Fc1ccccc1C(c1nnnn1Cc1ccc2c(c1)OCO2)N1CCN(Cc2ccccc2)CC1 (stereo not drawn),22.4% (inactive)
12,O=C(Nc1nnc(COc2ccccc2)s1)Nc1ccccc1F,1% (inactive)
13,O=C(Nc1cc(N2CCOCC2)ncn1)NC1(C(F)(F)F)Oc2ccc(Cl)cc2O1 (stereo not drawn),93.7% (active)
14,CCOC(=O)C1=C(c2ccc(OC)cc2)C(=O)c2ccccc2C1=O,110% (active)
15,Oc1ccc(/C=N/N(Cc2ccccc2)c2ccccc2)cc1,30.1% (inactive)
16,Cc1ccc(NC(=O)/C(=C/c2ccc([N+](=O)[O-])cc2)NC(=O)c2ccccc2)cc1,-5.3% (inactive)
17,CCOc1ccc2nc(Nc3nc4ccc(NC(C)=O)cc4s3)sc2c1,56.5% (inactive)
18,NC(N)=N/N=C/c1ccc(OCc2ccc(Cl)cc2Cl)cc1,-25.2% (inactive)
19,COC(=O)/C=C\C(=O)Nc1cccc([N+](=O)[O-])c1,101% (active)
20,CCCc1nc2ccccc2c(C(=O)OCC(=O)c2ccc3c(c2)NC(=O)CO3)c1CC,-11.4% (inactive)
21,Cc1ccc(-c2csc(-c3c[nH]c4ccccc34)n2)cc1,53.5% (inactive)
22,CC(C)Cc1cc(C(=O)Nc2cc(Br)ccc2O)no1,22.3% (inactive)
23,O=C(/C=C/Sc1ncn[nH]1)c1ccc(Cl)cc1,98% (active)
24,COc1cc(SC#N)ccc1N=Cc1c(C)[nH]n(-c2ccc(C)cc2)c1=O,34% (inactive)
25,COc1cc(/C=N/O)cc(Br)c1OCc1cccc(Cl)c1,138% (active)
26,CCCOc1ccc(Cc2c(Cl)nc(SC)nc2NC)cc1,104% (active)
